# A number with no mark means an inactive call. The rule behind the calls is not given here.
# Biological target: Pantothenate synthetase (Mycobacterium tuberculosis (strain ATCC 25618 / H37Rv)) (UniProt P9WIL5)
# Assay: Coupled enzyme confirmation of inhibitors against recombinant Mtb PanC (AID 375);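 note: 0% = full reaction with vehicle and 100% = no enzyme background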
# Settings: coupled enzyme assay; at 10 µM, hits give high values
# Pantothenate synthetase (Mycobacterium tuberculosis (strain ATCC 25618 / H37Rv)), sequence (P9WIL5 whole entry, looked up): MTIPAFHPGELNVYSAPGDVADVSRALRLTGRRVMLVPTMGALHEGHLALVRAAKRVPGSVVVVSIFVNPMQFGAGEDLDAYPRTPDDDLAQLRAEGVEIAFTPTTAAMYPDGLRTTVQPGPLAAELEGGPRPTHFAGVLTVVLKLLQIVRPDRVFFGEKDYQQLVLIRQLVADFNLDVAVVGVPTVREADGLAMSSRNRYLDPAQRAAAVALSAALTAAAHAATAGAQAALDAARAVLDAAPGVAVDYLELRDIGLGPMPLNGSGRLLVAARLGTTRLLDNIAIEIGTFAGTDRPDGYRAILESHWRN
row,SMILES,inhibition [%]
1,COc1ccc(OC)c(S(=O)(=O)N2CCN(c3c(C)cccc3C)CC2)c1,1
2,CC1CCN(C(=O)CSc2nnc(Cc3cc(=O)[nH]c(=O)[nH]3)n2-c2ccc(Cl)cc2)CC1,4
3,CCCCOCCCNC(=O)c1ccc(NC(C)=O)cc1,0
4,Cc1ccc2nc3c(cc(C(=O)NCC4CCCO4)n3C)c(=O)n2c1 (stereo not drawn),0
5,CCN(CC)CCCNS(=O)(=O)c1ccc(OC)cc1,3
6,O=C(Cn1cnc2ccccc2c1=O)NCCC(=O)N1CCN(c2ccccc2)CC1,0
7,COC(=O)CCn1nnc(-c2ccc(C)cc2)n1,1
8,CCCN1CCN(CCCNC(=O)Cn2ncc3c4ccccc4n(C)c3c2=O)CC1,3
9,COc1cc(C(=O)Nc2cc(C)ccn2)cc(OC)c1OC,0
10,C=CCn1c(Cc2cccs2)nnc1SCC(=O)Nc1ccc(OC)c(OC)c1,0
11,Cc1ccc(-n2c(Cn3cnc4ccccc43)nnc2SCC(=O)O)cc1,0
12,CCCC(=O)Nc1c2c(nn1-c1ccc(OC)cc1)CS(=O)C2 (stereo not drawn),1
13,CC1(c2ccncc2)Nc2ccccc2-c2nc3ccccc3n21 (stereo not drawn),0
14,Cn1c(N2CCC(C(N)=O)CC2)nc2c1c(=O)n(Cc1ccc(Br)cc1)c(=O)n2C,0
15,CC(Oc1ccccc1)C(=O)NC1CCN(Cc2ccccc2)CC1 (stereo not drawn),7
16,COc1ccc(OC)c(S(=O)(=O)Nc2ccc(C(N)=O)cc2)c1,0
17,CCOC(=O)c1c(-c2ccc(C)o2)csc1NC(=O)COC(=O)c1cccs1,5
18,CC1=C(C(=O)OC2CCCCC2)C(c2cccnc2)n2ncnc2N1 (stereo not drawn),0
19,Cc1cc(C)n(-c2ccc(C(=O)Nc3ccc4c(c3)OCCO4)cc2)n1,2
20,CC(NC(=O)c1ccco1)C(c1cccs1)N1CCN(c2ccc(F)cc2)CC1 (stereo not drawn),0
21,Cc1ccc(C(=O)Nc2nc3c(s2)CCCC3)o1,2
22,COc1ccccc1N1CCN(C(=O)C2CCCO2)CC1 (stereo not drawn),0
23,O=C(CSc1nnc(-c2ccco2)c(-c2ccco2)n1)Nc1ccccc1,2

# — PubChem BioAssay
